# Experimental data taken from the supplement of paper PMC9262897, “Low-cost anti-mycobacterial drug discovery using engineered E. coli” (Nature Communications, 2022).
# Where a name gives a salt, the structure may show the parent alone. ± gives the standard deviation of the averaged measurements.
# Test system: E. coli TESEC Mtb DapB
# Test: growth (OD600 after 10 h); higher = more growth (less inhibition)
# Details: arabinose induction (level): High; compound 0.1 mM; raw OD600 reference: median of DMSO wells […], cell-free background 0.041
# Description: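 TESEC E. coli strains in which the native enzyme is deleted and replaced by arabinose-inducible Mtb Asd, DapB, CysH or TrpD, each grown in its selective medium. Strains were screened against the Prestwick library at 0.1 mM and 1% DMSO in 384-well format at low and high arabinose induction. Growth is read as OD600 after 10 h in triplicate.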
row,Structure (SMILES),growth
1,O=C1OCCN1/N=C/c1ccc([N+](=O)[O-])o1 [Furazolidone],0.114 ± 0.0074
2,O=C(c1ccccc1)c1ccc2n1CCC2C(=O)O (stereo not given) [Ketorolac tromethamine],0.194 ± 0.02
3,COc1cc(N)c(Cl)cc1C(=O)NC1CCN(Cc2ccccc2)CC1 [Clebopride maleate],0.2 ± 0.011
4,"CC1(O)CCOC(=O)C1 (stereo not given) [Mevalonic-D, L acid lactone]",0.183 ± 0.011
5,CCCCNc1ccc(C(=O)OCCN(C)C)cc1,0.174 ± 0.019
6,CC(=O)OCC(CCn1cnc2cnc(N)nc21)COC(C)=O [Famciclovir],0.179 ± 0.0051
7,CC(C)(Sc1cc(C(C)(C)C)c(O)c(C(C)(C)C)c1)Sc1cc(C(C)(C)C)c(O)c(C(C)(C)C)c1 [Probucol],0.207 ± 0.014
8,C[C@@H](O)[C@H]1C(=O)N2C(C(=O)O)=C(S[C@@H]3CN[C@H](C(=O)N(C)C)C3)[C@H](C)[C@H]12 [Meropenem],0.135 ± 0.0089
9,NC(=O)OCC(O)COc1ccc(Cl)cc1 (stereo not given) [Chlorphensin carbamate],0.214 ± 0.014
10,CO[C@@]1(NC(=O)CSCC#N)C(=O)N2C(C(=O)O)=C(CSc3nnnn3C)CS[C@@H]21 [Cefmetazole sodium salt],0.0493 ± 0.0012
11,N[C@@H](Cc1ccc(O)c(O)c1)C(=O)O [Levodopa],0.195 ± 0.0078
12,Nc1nc(/C(=C/CC(=O)O)C(=O)N[C@@H]2C(=O)N3C(C(=O)O)=CCS[C@H]23)cs1 [Ceftibuten],0.188 ± 0.021
13,COc1cc2c(cc1OC)C(=O)C(CC1CCN(Cc3ccccc3)CC1)C2 (stereo not given) [Donepezil hydrochloride],0.167 ± 0.021
14,Nc1nc(O)c2ncn(CCC(CO)CO)c2n1 [Penciclovir],0.226 ± 0.013
15,Cc1cccc(C)c1OCC(C)N (stereo not given) [Mexiletine hydrochloride],0.2 ± 0.013
16,CC1(C)S[C@@H]2[C@H](NC(=O)[C@H](N)c3ccc(O)cc3)C(=O)N2[C@H]1C(=O)O [Amoxicillin],0.217 ± 0.029
17,CCOC(=O)/C=C(C)/C=C/C=C(C)/C=C/c1c(C)cc(OC)c(C)c1C [Etretinate],0.1575 ± 0.0014
18,CCC1=C(C)CN(C(=O)NCCc2ccc(S(=O)(=O)NC(=O)N[C@H]3CC[C@H](C)CC3)cc2)C1=O [Glimepiride],0.21 ± 0.012
19,Cc1cc(C(C)(C)C)c(O)c(C)c1CC1=NCCN1 [Oxymetazoline hydrochloride],0.202 ± 0.016
20,N[C@@H]1CCCCN(c2c(F)cc3c(=O)c(C(=O)O)cn(C4CC4)c3c2Cl)C1 [Besifloxacin hydrochloride],0.0491 ± 0.0014

# Same assay, conditions: arabinose induction (level): Low; compound 0.1 mM; raw OD600 reference: median of DMSO wells 0.227, cell-free background 0.041
row,Structure (SMILES),growth
1,O=C1OCCN1/N=C/c1ccc([N+](=O)[O-])o1 [Furazolidone],0.112 ± 0.012
2,O=C(c1ccccc1)c1ccc2n1CCC2C(=O)O (stereo not given) [Ketorolac tromethamine],0.216 ± 0.049
3,COc1cc(N)c(Cl)cc1C(=O)NC1CCN(Cc2ccccc2)CC1 [Clebopride maleate],0.223 ± 0.031
4,"CC1(O)CCOC(=O)C1 (stereo not given) [Mevalonic-D, L acid lactone]",0.206 ± 0.024
5,CCCCNc1ccc(C(=O)OCCN(C)C)cc1,0.186 ± 0.0082
6,CC(=O)OCC(CCn1cnc2cnc(N)nc21)COC(C)=O [Famciclovir],0.199 ± 0.031
7,CC(C)(Sc1cc(C(C)(C)C)c(O)c(C(C)(C)C)c1)Sc1cc(C(C)(C)C)c(O)c(C(C)(C)C)c1 [Probucol],0.22 ± 0.016
8,C[C@@H](O)[C@H]1C(=O)N2C(C(=O)O)=C(S[C@@H]3CN[C@H](C(=O)N(C)C)C3)[C@H](C)[C@H]12 [Meropenem],0.169 ± 0.013
9,NC(=O)OCC(O)COc1ccc(Cl)cc1 (stereo not given) [Chlorphensin carbamate],0.279 ± 0.041
10,CO[C@@]1(NC(=O)CSCC#N)C(=O)N2C(C(=O)O)=C(CSc3nnnn3C)CS[C@@H]21 [Cefmetazole sodium salt],0.0513 ± 0.0023
11,N[C@@H](Cc1ccc(O)c(O)c1)C(=O)O [Levodopa],0.209 ± 0.013
12,Nc1nc(/C(=C/CC(=O)O)C(=O)N[C@@H]2C(=O)N3C(C(=O)O)=CCS[C@H]23)cs1 [Ceftibuten],0.231 ± 0.034
13,COc1cc2c(cc1OC)C(=O)C(CC1CCN(Cc3ccccc3)CC1)C2 (stereo not given) [Donepezil hydrochloride],0.199 ± 0.039
14,Nc1nc(O)c2ncn(CCC(CO)CO)c2n1 [Penciclovir],0.244 ± 0.02
15,Cc1cccc(C)c1OCC(C)N (stereo not given) [Mexiletine hydrochloride],0.288 ± 0.071
16,CC1(C)S[C@@H]2[C@H](NC(=O)[C@H](N)c3ccc(O)cc3)C(=O)N2[C@H]1C(=O)O [Amoxicillin],0.259 ± 0.046
17,CCOC(=O)/C=C(C)/C=C/C=C(C)/C=C/c1c(C)cc(OC)c(C)c1C [Etretinate],0.186 ± 0.0064
18,CCC1=C(C)CN(C(=O)NCCc2ccc(S(=O)(=O)NC(=O)N[C@H]3CC[C@H](C)CC3)cc2)C1=O [Glimepiride],0.221 ± 0.018
19,Cc1cc(C(C)(C)C)c(O)c(C)c1CC1=NCCN1 [Oxymetazoline hydrochloride],0.251 ± 0.028
20,N[C@@H]1CCCCN(c2c(F)cc3c(=O)c(C(=O)O)cn(C4CC4)c3c2Cl)C1 [Besifloxacin hydrochloride],0.0491 ± 0.001
